PubChem BioAssay (NCATS)
Records with an inconclusive call do not appear. Calls of active or inactive are those of the source. Calls come from the whole dose curve; as a rule, active = well fitted inhibition curve with a large enough effect; inconclusive = small, poorly fitted or top-dose-only effect; inactive = flat fitted curve, though single readings scatter.

Key:
Assay in all cases: qHTS profiling for inhibitors of Plasmodium falciparum proliferation (AID 504749); note: nearly all actives have a fitted effect of over 60% in size
Settings in all cases: P. falciparum in erythrocytes, SYBR Green DNA, 72 h; series mostly up to 28.7 µM
CP265 = tested on: CP265
In short: (§1)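 SYBR Green fluorescence (ex 485 nm, em 535 nm) reports parasite DNA after 72 h compound exposure of infected red cells at 0.3% parasitemia, 2.5% hematocrit; signal normalized to 0.29 uM artemisinin and vehicle wells.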

CP266 = tested on: CP266
In short: as §1

CP268 = tested on: CP268
In short: as §1

CP269 = tested on: CP269
In short: as §1

CP286 = tested on: CP286
In short: as §1

CP291 = tested on: CP291
In short: as §1

CP297 = tested on: CP297
In short: as §1

CP305 = tested on: CP305
In short: as §1

CP315 = tested on: CP315
In short: as §1

CP325 = tested on: CP325
In short: as §1

CP329 = tested on: CP329
In short: as §1

CP335 = tested on: CP335
In short: as §1

DFO2036 = tested on: DFO2036
In short: as §1

DIV14 = tested on: DIV14
In short: as §1

DIV17 = tested on: DIV17
In short: as §1

DIV30 = tested on: DIV30
In short: as §1

Dd2 = tested on: Dd2
In short: as §1

ECU = tested on: ECU
In short: as §1

FAB9 = tested on: FAB9
In short: as §1

GB4 = tested on: GB4
In short: as §1

Measured: Potency

CCCCN=C(N)N=C(N)N
inactive: CP265 | CP266 | CP268 | CP269 | CP286 | CP291 | CP297 | CP305 | CP315 | CP325 | CP329 | CP335 | DFO2036 | DIV14 | DIV17 | DIV30 | Dd2 | ECU | FAB9 | GB4

Cc1cc(NS(=O)(=O)c2ccc(N)cc2)nc(C)n1
inactive: CP265 | CP266 | CP268 | CP269 | CP286 | CP291 | CP297 | CP305 | CP315 | CP325 | CP329 | CP335 | DFO2036 | DIV14 | DIV17 | DIV30 | Dd2 | ECU | FAB9 | GB4

C[C@@H](O)[C@H]1C(=O)N2C(C(=O)O)=C(S[C@@H]3CN[C@H](CNS(N)(=O)=O)C3)[C@H](C)[C@H]12
inactive: CP265 | CP266 | CP268 | CP269 | CP286 | CP291 | CP297 | CP305 | CP315 | CP325 | CP329 | CP335 | DFO2036 | DIV14 | DIV17 | DIV30 | Dd2 | ECU | FAB9 | GB4

O=C(NCCc1c[nH]c2ccccc12)c1cccnc1
inactive: CP265 | CP266 | CP268 | CP269 | CP286 | CP291 | CP297 | CP305 | CP315 | CP325 | CP329 | CP335 | DFO2036 | DIV14 | DIV17 | DIV30 | Dd2 | ECU | FAB9 | GB4

NC(=O)n1c(O)c(C(=O)c2cccs2)c2cc(Cl)ccc21
inactive: CP265 | CP266 | CP268 | CP269 | CP286 | CP291 | CP297 | CP305 | CP315 | CP325 | CP329 | CP335 | DFO2036 | DIV14 | DIV17 | DIV30 | Dd2 | ECU | FAB9 | GB4

CC(=O)Nc1ccc(OCC(O)CNC(C)C)cc1 (stereo not given)
inactive: CP265 | CP266 | CP268 | CP269 | CP286 | CP291 | CP297 | CP305 | CP315 | CP325 | CP329 | CP335 | DFO2036 | DIV14 | DIV17 | DIV30 | Dd2 | ECU | FAB9 | GB4

CC(=O)OCC(=O)[C@H]1CC[C@H]2[C@@H]3CCC4=CC(=O)CC[C@]4(C)[C@H]3CC[C@]12C
inactive: CP265 | CP266 | CP268 | CP269 | CP286 | CP291 | CP297 | CP305 | CP315 | CP325 | CP329 | CP335 | DFO2036 | DIV14 | DIV17 | DIV30 | Dd2 | ECU | FAB9 | GB4

CCc1oc2ccccc2c1C(=O)c1cc(I)c(O)c(I)c1
inactive: CP265 | CP266 | CP268 | CP269 | CP286 | CP291 | CP297 | CP305 | CP315 | CP325 | CP329 | CP335 | DFO2036 | DIV14 | DIV17 | DIV30 | Dd2 | ECU | FAB9 | GB4

CCc1oc2ccccc2c1C(=O)c1cc(Br)c(O)c(Br)c1
inactive: CP265 | CP266 | CP268 | CP269 | CP286 | CP291 | CP297 | CP305 | CP315 | CP325 | CP329 | CP335 | DFO2036 | DIV14 | DIV17 | DIV30 | Dd2 | ECU | FAB9 | GB4

Cc1ccccc1OCC(O)CO (stereo not given)
inactive: CP265 | CP266 | CP268 | CP269 | CP286 | CP291 | CP297 | CP305 | CP315 | CP325 | CP329 | CP335 | DFO2036 | DIV14 | DIV17 | DIV30 | Dd2 | ECU | FAB9 | GB4

C#C[C@]1(O)CC[C@H]2[C@@H]3CCc4cc(OC)ccc4[C@H]3CC[C@@]21C
inactive: CP265 | CP266 | CP268 | CP269 | CP286 | CP291 | CP297 | CP305 | CP315 | CP325 | CP329 | CP335 | DFO2036 | DIV14 | DIV17 | DIV30 | Dd2 | ECU | FAB9 | GB4

Nc1ccc(C(=O)NCC(=O)O)cc1
inactive: CP265 | CP266 | CP268 | CP269 | CP286 | CP291 | CP297 | CP305 | CP315 | CP325 | CP329 | CP335 | DFO2036 | DIV14 | DIV17 | DIV30 | Dd2 | ECU | FAB9 | GB4

O=C(O)P(=O)(O)O
inactive: CP265 | CP266 | CP268 | CP269 | CP286 | CP291 | CP297 | CP305 | CP315 | CP325 | CP329 | CP335 | DFO2036 | DIV14 | DIV17 | DIV30 | Dd2 | ECU | FAB9 | GB4

Cc1c(-c2ccccc2)oc2c(C(=O)OCCN3CCCCC3)cccc2c1=O
inactive: CP265 | CP266 | CP268 | CP269 | CP286 | CP291 | CP297 | CP305 | CP315 | CP325 | CP329 | CP335 | DFO2036 | DIV14 | DIV17 | DIV30 | Dd2 | ECU | FAB9 | GB4
